The term AC50 denotes the midpoint of the concentration-response curve, whichever way the signal moves.

Consider 19 compounds from PubChem BioAssay (EPA / NIEHS).

Calls of active or inactive are those of the source. The calls were made as follows: active = hit-call score of the fitted dose curve at least 0.9, where 1 is the maximum; inactive = score below 0.9.

This assay in a line: CCTE_Shafer_MEA_acute_network_burst_percentage: CCTE's Neural Acute Assay for Percentage of Network Bursts, Shafer Lab (AID 2284022).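 Also: curves fitted for loss so actives lower network burst percentage.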 As for the experimental part:
CCTE_Shafer_MEA_acute assay is conducted using Axion Biosystems 48 well microelectrode array (MEA) plates and Maestro recording system. Each well of the MEA plate contains a grid of 16 microelectrodes embedded in the culture surface. Electrically active cells, such as neurons, can be cultured over the electrodes, and electrical activity in these cells can be recorded extracellularly. The spontaneous firing of neurons is captured from each electrode on a microsecond timescale providing both temporally and spatially precise data. […] The CCTE_Shafer_MEA_acute assay uses primary cultures of rat cortical neurons. As these cultures mature over time, neural networks develop functional activity and form cohesive networks in which electrical activity can be highly coordinated. Baseline 40-minute recordings are made on days post-plating 13 or 15, followed by a secondary 40-minute recording after chemical exposure.CCTE_Shafer_MEA_acute_network_burst_percentage is a component of the CCTE_Shafer_MEA_acute assay. It measures the percent of spikes (action potential firings) in network bursts (temporally-clustered groups of spikes across multiple electrodes) as the number of spikes occuring in network bursts divided by the total number of spikes during a recording in a microelectrode array (MEA) using Axion Biosystems Maestro 768 channel amplifier with the AxIS adaptive spike detector. The recordings before and after chemical treatment are used to calculate a percent change in the network burst percentage in each well.Data from the assay component CCTE_Shafer_MEA_acute_network_burst_percentage was analyzed into 1 assay endpoint. This assay endpoint, CCTE_Shafer_MEA_acute_network_burst_percentage, was analyzed in the negative analysis fitting direction relative to DMSO as the negative control and baseline of activity. Using a type of functional reporter, gain or loss-of-signal activity can be used to understand electrical activity.
Spontaneous activity in the cortical cultures was recorded using an Axion Biosystems Maestro 768 channel amplifier and Axion Integrated Studios (AxIS) v1.8 (or later) software. The amplifier recorded from all channels simultaneously (gain = 1200 x; sampling rate = 12.5 kHz/channel): raw signals were filtered with a Butterworth band-pass filter (300-5000 Hz), which filters out slower local field potentials leaving only fast potentials, i.e., "spikes", arising from extracellular currents associated with action potentials (Pine 2006; Wheeler and Nam 2011). On-line spike detection of filtered signals was conducted with the AxIS adaptive spike detector, using a threshold of 8x the root mean squared (rms) noise on each channel. Any electrodes with rms noise levels greater than 5 uV were grounded (e.g., no data were recorded). Once grounded, an electrode was grounded for the duration of the experiment. All recordings were conducted at 37 C. Wells were deemed usable if on the day of the exposure >/= 10 electrodes were active (defined as >/= 5 spikes/min). On DIV 13 or 15, a minimum of three wells from one cortical culture preparation were treated with each compound (0.03-40 uM). Prior to recording baseline activity, each mwMEA plate was placed in the Maestro at 37 C and allowed to sit for 20 min while firing rates stabilized. Baseline activity (40 min) was recorded before the addition of each compound. An additional 40 min of spontaneous activity was recorded in the presence of each compound. Changes in network parameters relative to baseline were assessed following compound treatment.
As for `CCC(C)(C)c1ccc(O)c(C(C)(C)CC)c1`, the AC50 is 36.6 µM (active).
With `O=C(O)C(Cl)(Cl)Cl`, the compound was classed as inactive.
On the same count and under the same terms, as for `CC(C)(C)CC(C)(C)c1ccc(O)cc1`, the entry is “inactive”; as for `O=C1C2(Cl)C3(Cl)C4(Cl)C(Cl)(Cl)C5(Cl)C3(Cl)C1(Cl)C5(Cl)C24Cl` (centres undefined), “inactive”.
Take `CC(C)(c1ccccc1)c1ccc(O)c(C(C)(C)c2ccccc2)c1`: the concentration at half-maximal activity (AC50) was 28.6 µM (active).
Take `CC(=O)OC(c1ccccc1)C(Cl)(Cl)Cl` (centres undefined): the call was inactive.
With `CCCCCCCCc1ccc(O)cc1`, the half-maximal activity concentration (AC50) is 3.39 µM (active).
With `CCC(=O)C(CC(C)N(C)C)(c1ccccc1)c1ccccc1` (centres undefined), the compound was called inactive.
The same measure, in the same setting: as for `COC(=O)Cc1ccccc1`, the entry is “inactive”.
Regarding `CC(C)(C)c1cc(O)ccc1O`, the compound was classed as inactive.
Regarding `O=C(Nc1ccc2[nH]ccc2c1)c1cc2cc(F)ccc2n1Cc1cccc(F)c1`, the compound was called inactive.
In the case of `CC(=O)[O][Hg][c]1ccccc1`, the AC50 was 1.3 µM (active).
As to `C[C@]12CCC(=O)C[C@@H]1CC[C@@H]1[C@@H]2CC[C@]2(C)[C@@H](O)CC[C@@H]12`, the compound was classed as inactive.
As for `O=C(O)C(F)(F)C(F)(F)C(F)(F)C(F)(F)C(F)(F)C(F)(F)C(F)(F)C(F)(F)C(F)(F)C(F)(F)F`, the compound was called inactive.
With `CCOP(=S)(OCC)SCSP(=S)(OCC)OCC`, the half-maximal activity concentration (AC50) was 27 µM (active).
The same measure, in the same setting: as for `C=C(C)C(=O)[O][Sn]([CH2]CCC)([CH2]CCC)[CH2]CCC`, the figure is 0.205 µM (active); as for `CCN1CCC2(CC1)COc1cc3c(cc12)N(C(=O)c1ccc(-c2ccc(-c4nnc(C)o4)cc2C)cc1)CC3`, 24.9 µM (active).
For the compound `ClC1(Cl)C2(Cl)C3(Cl)C4(Cl)C(Cl)(Cl)C5(Cl)C3(Cl)C1(Cl)C5(Cl)C24Cl` (centres undefined), the compound was classed as inactive.
Still for that read-out and setting: as for `CC(C)(OO)c1ccccc1`, the entry is “inactive”.
